Screens (PubChem BioAssay)
In the library only some 3.5% were active in any assay of this set; here they are far more common.
Sm TGR block – S. mansoni TGR enzyme inhibition; Q962Y6; purified TGR, DTNB reduction, TNB absorbance 405 nm; Potency, µM (top dose mostly 114 µM), inactives show top-dose activity change, negative = inhibition, hits mostly inhibitors; 360,000 tested, 3% active; note: % is set by controls: 0 for no effect and ±100 for the full control effect; nearly all actives have a fitted effect of over 60% in size
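TGR 20 nM + NADPH 100 uM (dispensed conc.), cpd preinc 15 min RT; start with NADPH (500 uM addition) then DTNB (15 mM addition). Kinetic TNB absorbance, 405 nm filter. Four-parameter Hill fit across titration.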
Tb PYK inh – inhibitors of Trypanosoma brucei pyruvate kinase; TbPYK enzyme, Kinase-Glo Plus ATP luminescence, 45 min; Potency, µM (top dose mostly 76.8 µM), for inactives: top-dose activity, negative = inhibition, most hits filed as inhibitors; 410,000 tested, 0.12% active; AID 624173; note: % is set by controls: 0 for no effect and ±100 for the full control effect; nearly all actives have a fitted effect of over 50% in size
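Activity of T. brucei pyruvate kinase was followed by Kinase-Glo Plus luminescence after the enzyme reacted 45 min at room temperature with 130 uM ADP (final) and substrate. Test compounds were added before ADP at multiple concentrations.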
LmPK inhibitor – blocks Leishmania mexicana pyruvate kinase activity | Potency, µM (top dose mostly 57.5 µM), without a hit: top-dose activity change, negative = inhibition, actives largely listed as inhibitors | purified LmPK, Kinase-Glo ATP luminescence, 1 h | Q27686 | 290,000 tested, 0.37% active; note: % is set by controls: 0 for no effect and ±100 for the full control effect
Target sequence (Q27686 whole entry, looked up): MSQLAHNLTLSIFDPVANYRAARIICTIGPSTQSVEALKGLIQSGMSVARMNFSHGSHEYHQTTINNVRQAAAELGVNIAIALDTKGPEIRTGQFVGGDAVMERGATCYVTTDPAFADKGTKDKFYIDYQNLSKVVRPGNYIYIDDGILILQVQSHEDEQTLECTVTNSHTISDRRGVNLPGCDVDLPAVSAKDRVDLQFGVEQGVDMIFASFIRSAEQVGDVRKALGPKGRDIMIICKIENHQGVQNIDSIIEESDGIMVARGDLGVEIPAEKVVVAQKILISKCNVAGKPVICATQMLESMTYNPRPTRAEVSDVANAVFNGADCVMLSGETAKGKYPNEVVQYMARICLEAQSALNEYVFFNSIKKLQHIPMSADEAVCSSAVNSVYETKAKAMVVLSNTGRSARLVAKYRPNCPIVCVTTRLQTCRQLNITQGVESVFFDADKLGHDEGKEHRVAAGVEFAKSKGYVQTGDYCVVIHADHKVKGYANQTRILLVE
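Purified LmPK (0.1 nM) with 0.5 mM PEP and 0.1 mM ADP in imidazole buffer pH 7.2 with MgCl2/KCl, 1 h at room temperature. ATP formed was read by luciferase luminescence and normalized to no-enzyme and uninhibited controls.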
RE007 growth inh – less growth of the S. pombe RE007 Vpr strain | S. pombe RE007 Vpr strain, BacTiter-Glo ATP luminescence, 24 h | Potency, µM (top dose mostly 92.2 µM), for inactives: at the top dose activity change, negative = less growth, actives largely listed as inhibitors | 360,000 tested, 0.21% active; active = well fitted falling curve with a large enough effect; inconclusive = small, poorly fitted or top-dose-only effect; inactive = no such curve, though single readings can be large or run the other way; note: % is set by controls: 0 for no effect and ±100 for the full control effect; nearly all actives have a fitted effect of over 50% in size
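Fission yeast RE007 carrying one integrated HIV-1 vpr copy, seeded at OD 0.01 in PMG+AL medium with 23 nL pinned compound. Grown 24 h at 30 degrees; viability read by BacTiter-Glo luminescence after 5 min.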
NS1 function inh – inhibitors of influenza NS1 protein function | Potency, µM (series often up to 46.1 µM), for inactives: top-dose activity, positive = more growth | 270,000 tested, 0.4% active; calls by dose curve; note: actives are rising curves; nearly all actives have a fitted effect of over 50% in size
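OD600 was taken as the measure of yeast growth restored by compound in an NS1-expressing S. cerevisiae strain. Cells had been washed out of glucose medium and diluted 1:100 into galactose -URA medium, pH 6.0.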
FBPA Giardia inh – blocks Giardia fructose-bisphosphate aldolase activity; AID 2451; Potency, µM (highest dose often 59.6 µM), for inactives: top-dose activity, negative = inhibition, actives largely listed as inhibitors; 290,000 tested, 0.71% active; purified Giardia FBPA; A8B2U2; note: % is set by controls: 0 for no effect and ±100 for the full control effect; nearly all actives have a fitted effect of over 55% in size
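Giardia FBPA (40 nM reagent) was preincubated 10 min at RT with compound (up to 57.5 uM final), then substrate plus GAPDH/TPI/NAD/arsenate coupling system with diaphorase/resazurin was added; resorufin fluorescence (525/598 nm) was read after 20 min.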
* = called active by the depositor; ? = inconclusive; . = no result given; [ ] = another dose, or the depositor's remark. Unless noted, calls come from the whole dose curve; as a rule, active = well fitted curve in the direction sought with a large enough effect; inconclusive = small, poorly fitted or top-dose-only effect, or another doubt; inactive = no such curve, though single readings can be large; an effect the other way counts as inactive or inconclusive. Potency is the fitted concentration of half-maximal effect.

SMILES	Sm TGR block	Tb PYK inh	LmPK inhibitor	RE007 growth inh	NS1 function inh	FBPA Giardia inh
O=C(Nc1ccc2c(c1)CCCN2C(=O)c1cccs1)c1cccc(C(F)(F)F)c1	1%	2%	.	.	.	.
O=C(CCCSc1ccccc1)Nc1nc(-c2ccccn2)cs1	-6%	6%	9%	?	-80%	6%
O=C(O)C1=C(CSc2nnnn2CS(=O)(=O)O)CS[C@@H]2[C@H](NC(=O)[C@H](O)c3ccccc3)C(=O)N12	.	-7%	.	.	.	.
COc1ccc(S(=O)(=O)N2CCN(c3ccc(Cl)c(Cl)c3)CC2)c2ccccc12	5%	3%	.	.	.	.
COc1cccc2cc(C(C)N(CCCN3CCOCC3)C(=S)Nc3ccc(C)c(C)c3)oc12 (stereo not given)	6%	-8%	0%	-3%	.	-3%
O=C(O)/C=C/C(=O)c1ccc2c(c1)NC(=O)CO2	1µM*	?	-18%	-4%	.	4%
Cc1ccc(-n2ncc(C(=O)NCCCN3CCCCC3)c2C2CCN(C(=O)OC(C)(C)C)CC2)cc1	-9%	1%[15.4 µM]	.	.	.	.
Cc1nc2ccn(Cc3cccs3)c(=O)c2cc1C(=O)Nc1ccccc1	3%	-1%	.	.	.	.
Cc1cc(C)nc(OC(=O)c2ccc(Cl)cc2Cl)n1	22µM*	.	-1%	.	2%	-4%
O=[N+]([O-])c1ccc(Cl)c2c1C1C=CCC1C(c1ccccn1)N2 (stereo not given)	20µM*	-27%	-7%	-17%	12%	?
CCn1c(=O)c(C(=O)Nc2ccc(C(C)=O)cc2)nc2ccccc21	-5%	1%	.	.	.	.
Cc1cn2c(=O)cc(COC(=O)COc3ccc(C)c(C)c3)nc2s1	22%	0%	.	.	.	.
CC(C)(C)c1ccc(Oc2ccc(N)cn2)cc1	13µM*	-7%	0%	18%	-2%	-5%
CC(=C/c1ccco1)/C=N/N1CCN(c2ccccc2)CC1	-19%	.	16µM*	0%[3.69 µM]	5%	.
C/C(=N\NC(=O)c1cc(O)ccc1O)c1cccc(NC(=O)c2ccc(Cl)cc2)c1	40µM*	-20%	1%	3%	-10%	.
CCOC(=O)c1sc(N)c(C(=O)OCC)c1COC(=O)C1CC(=O)N(Cc2ccco2)C1 (stereo not given)	40µM*	-5%	-1%	2%	-11%	-3%
Cn1c(=O)oc2cc(S(=O)(=O)NCc3ccco3)ccc21	?	1%	5%	-3%	12%	3%
O=C(CCCCCNC(=S)Nc1ccccc1)C[N+](=O)[O-]	25µM*	-8%	5%	-19%	.	-10%
Cc1ccc(C)c(S(=O)(=O)Nc2ccc(O)c3ccccc23)c1	22µM*	-6%	?	-4%	?	-16%
Cc1cc(-c2n[nH]c(=S)n2-c2ccccc2C)cs1	0%	?	10µM*	0%	12%	-1%
CC(C)C[C@@H](NC(=O)[C@@H](COC(C)(C)C)NC(=O)[C@H](Cc1ccc(O)cc1)NC(=O)[C@@H](CO)NC(=O)[C@@H](Cc1c[nH]c2ccccc12)NC(=O)[C@@H](Cc1cnc[nH]1)NC(=O)[C@@H]1CCC(=O)N1)C(=O)N[C@H](CCCN=C(N)N)C(=O)N1CCC[C@H]1C(=O)NNC(N)=O	.	-9%	.	.	.	.
COc1cc(Cl)c(C)cc1NC(=O)c1cn(C2CCCC2)c(=O)c2c1c1ccccc1n2C	2%	0%	.	.	.	.
CC(=O)Nc1ccc(S(=O)(=O)Nc2ccc([N+](=O)[O-])cc2)cc1	.	0%	.	.	.	28%
COc1ccc(/C=C2\CC/C(=C\c3ccc(OC)c(OC)c3)C2=O)cc1OC	-2%	0%	-14%	5%	11%	-8%
Cc1cccc(C(=O)Nc2cc3nn(-c4ccc(C(C)C)cc4)nc3cc2C)c1	-3%	1%	.	.	.	.
SMILES	Sm TGR block	Tb PYK inh	LmPK inhibitor	RE007 growth inh	NS1 function inh	FBPA Giardia inh
Cc1cccc(-n2c(-c3ccncc3)n[nH]c2=S)c1C	1%	?	?	0%	10%	-26%
Cc1nn(CCc2n[nH]c(=S)n2-c2ccc(F)cc2)c(C)c1[N+](=O)[O-]	-7%	10µM*	?	5%	2%	-9%
CC(C)c1ccc(S(=O)(=O)/N=C2/C=CC(=O)c3ccccc32)cc1	8.9µM*	.	-15%	.	.	14µM*
N#Cc1ccccc1OCC(=O)N1CCN(c2ccccc2)CC1	9%	3%	.	.	.	.
Cc1ccc(-c2csc3ncn(-n4c(C)ccc4C)c(=O)c23)o1	6.3µM*	?	6%	-5%	2%	10%
CC1CCc2cc(F)ccc2N1C(=O)CCl (stereo not given)	5.6µM*	-15%	6%	1%	.	-7%
CN1[C@@H](C[C@@H](O)c2ccccc2)CCC[C@@H]1C[C@H](O)c1ccccc1	.	.	.	.	.	-4%[21.7 µM]
CCOc1ccccc1NS(=O)(=O)c1cccs1	6%	4%	2%	-12%	-5%	14µM*
Cc1cc(Br)ccc1NC(=O)c1sc2nc3n(c(=O)c2c1C)CCCC3	22µM*	1%	.	.	.	.
O=C1NC(=O)C(=Cc2ccc(Sc3ccccc3)o2)C(=O)N1	50µM*	40µM*	?	0%	-14%	-19%
Cc1[nH]c2ccccc2c1C(O)c1ccncc1 (stereo not given)	25µM*	-3%	-2%	-3%	3%	3%
O=C(CN1CCOCC1)Nc1ccc(Br)cc1C(=O)c1ccccc1	-1%	2%	-2%	13%	-18%	2%
COc1ccc(S(=O)(=O)Cc2ccc(C(=O)N3CCCC3)o2)cc1	45µM*	-6%	-4%	-7%	1%	-8%
COc1ccc(C=C2C=C(C(C)(C)C)C(=O)C(C(C)(C)C)=C2)cc1OC	4.5µM*	4%	1%	2%	-16%	3%
O=C(Nc1ccc(Br)cc1F)N1CCC(CN2CCc3ccccc3C2)CC1	-7%	-3%	.	.	.	.
CC(C)Cn1nc(C(=O)NCc2ccccc2CN2CCCC2)c2ccccc2c1=O	28µM*	-5%	.	9%	.	.
O=C(CSc1nnc(NC(=O)C2CC(=O)N(c3ccccc3)C2)s1)NCc1ccco1 (stereo not given)	45µM*	5%	-8%	-6%	4%	-11%
CC1(C)NC(=O)[C@H]2CCCN21	.	6%	.	-9%	.	.
